Inconclusive results are not listed. Unmarked numbers belong to inactive results. The source made the active and inactive calls. Calls follow the shape of the dose curve; as a rule, active = well fitted curve in the direction sought with a large enough effect; inconclusive = small, poorly fitted or top-dose-only effect, or another doubt; inactive = no such curve, though single readings can be large; an effect the other way counts as inactive or inconclusive.
Assays:
[1] = Quantitative High-Throughput drug screen in 47 multiple myeloma cell lines against the NCATS MIPE library collection: Karpas620_DSMZ cell viability assay (AID 1918959); also: nearly all actives have a fitted effect of over 30% in size
In short: (§1)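 Relative luminescence from CellTiter-Glo served as the viability signal, referenced to DMSO-treated (100%) and cell-free medium (0%) controls. Treatment lasted 48 hours at 37C with 500 cells per well.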

[2] = Quantitative High-Throughput drug screen in 47 multiple myeloma cell lines against the NCATS MIPE library collection: KHM11_PLB cell viability assay (AID 1918962); also: nearly all actives have a fitted effect of over 35% in size
In short: as §1

[3] = Quantitative High-Throughput drug screen in 47 multiple myeloma cell lines against the NCATS MIPE library collection: JIM3_ECACC cell viability assay (AID 1918963; also: nearly all actives have a fitted effect of over 35% in size)
In short: as §1

[4] = Quantitative High-Throughput drug screen in 47 multiple myeloma cell lines against the NCATS MIPE library collection: INA6_PLB cell viability assay (AID 1918965; also: nearly all actives have a fitted effect of over 55% in size)
In short: as §1

[5] = Quantitative High-Throughput drug screen in 47 multiple myeloma cell lines against the NCATS MIPE library collection: JJN3_DSMZ cell viability assay (AID 1918966; also: nearly all actives have a fitted effect of over 50% in size)
In short: (§2)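 CellTiter-Glo luminescence (ATP) after 48 h compound exposure, 37C/5% CO2; 500 cells/well; MIPE 4.0 approved/investigational drugs pinned in; DMSO = 100%, media only = 0% viability.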

[6] = Quantitative High-Throughput drug screen in 47 multiple myeloma cell lines against the NCATS MIPE library collection: H1112_PLB cell viability assay (AID 1918967; also: nearly all actives have a fitted effect of over 30% in size)
In short: as §2

[7] = Quantitative High-Throughput drug screen in 47 multiple myeloma cell lines against the NCATS MIPE library collection: JIM1_ECACC cell viability assay (AID 1918964)
In short: as §2

[8] = Quantitative High-Throughput drug screen in 47 multiple myeloma cell lines against the NCATS MIPE library collection: Karpas417_ECACC cell viability assay (AID 1918961); conditions: Karpas417 myeloma viability, CellTiter-Glo ATP luminescence, 48 h; viability (% of DMSO): at 45.8 µM (top of the series)
In short: as §1

[9] = Quantitative High-Throughput drug screen in 47 multiple myeloma cell lines against the NCATS MIPE library collection: KMM1_JCRB cell viability assay (AID 1918960); also: nearly all actives have a fitted effect of over 30% in size
In short: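 CellTiter-Glo luminescence after 48 h exposure gives viability, scaled between DMSO-only (100%) and media-only (0%) controls. Library compounds are pinned onto 500 myeloma cells per well, incubated at 37C with 5% CO2.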
Potency is read from the fitted curve at half-maximal effect.

CC(C)NC[C@@H](C(=O)N1CCN(c2ncnc3c2[C@H](C)C[C@H]3O)CC1)c1ccc(Cl)cc1
Potency [1]: 4.18 µM (active)
Potency [2]: 14.8 µM (active)
Potency [3]: 1.66 µM (active)
Potency [4]: 4.18 µM (active)
Potency [5]: 6.62 µM (active)
Potency [6]: 3.72 µM (active)

c1ccc2c(Oc3nc(Nc4ccc(N5CCOCC5)cc4)c4ncn(C5CCCCC5)c4n3)cccc2c1
Potency [1]: inactive
Potency [3]: 18.7 µM (active)
Potency [6]: inactive

COC1=C2C[C@@H](C)C[C@H](OC)[C@@H](O)[C@@H](C)C=C(C)[C@H](OC(N)=O)[C@@H](OC)C=CC=C(C)C(=O)NC(=CC1=O)C2=O
Potency [2]: 0.132 µM (active)
Potency [3]: 0.209 µM (active)
Potency [7]: 7.43 µM (active)
Potency [4]: 0.148 µM (active)
Potency [5]: 0.0662 µM (active)
Potency [6]: 1.87 µM (active)

O=C(O)c1ccc(Nc2ncc3c(n2)-c2ccc(Cl)cc2C(c2c(F)cccc2F)=NC3)cc1
Potency [8]: inactive
Potency [3]: 4.69 µM (active)
Potency [4]: 1.87 µM (active)
Potency [5]: 3.72 µM (active)
Potency [6]: 16.6 µM (active)

Nc1ccn(C[C@@H](CO)OCP(=O)(O)O)c(=O)n1
Potency [9]: inactive
Potency [3]: inactive
Potency [5]: inactive

CS[C@H]1SC[C@@H]2C(=O)N(C)[C@H](C(C)C)C(=O)OC[C@H](NC(=O)c3cnc4ccccc4n3)C(=O)N[C@H](C)C(=O)N(C)[C@@H]1C(=O)N(C)[C@H](C(C)C)C(=O)OC[C@H](NC(=O)c1cnc3ccccc3n1)C(=O)N[C@H](C)C(=O)N2C
Potency [1]: 0.001 µM (active)
Potency [2]: 0.0093 µM (active)
Potency [4]: 0.001 µM (active)
Potency [5]: 0.0053 µM (active)
Potency [6]: 0.0118 µM (active)

COc1ccc(S(=O)(=O)Nc2cccnc2Nc2ccc(O)cc2)cc1
Potency [4]: 0.0833 µM (active)
Potency [5]: 1.32 µM (active)
Potency [6]: 0.105 µM (active)

NS(=O)(=O)OC[C@@H]1C[C@@H](n2ccc3c(N[C@H]4CCc5ccccc54)ncnc32)C[C@H]1O
Potency [8]: inactive
Potency [3]: 13.2 µM (active)
Potency [4]: 0.118 µM (active)
Potency [5]: 1.32 µM (active)

CC(=O)C1=C(O)C=C2Oc3c(C(C)=O)c(O)c(C)c(O)c3C2(C)C1=O (stereo not given)
Potency [9]: inactive
Potency [2]: inactive
Potency [3]: inactive
Potency [4]: inactive
Potency [6]: inactive

C[C@]12CC[C@@H]3c4ccc(O)cc4CC[C@H]3[C@H]1CC[C@H]2O
Potency [1]: 4.18 µM (active)
Potency [2]: 4.69 µM (active)
Potency [3]: 14.8 µM (active)
Potency [7]: 5.9 µM (active)
Potency [4]: 8.33 µM (active)
Potency [5]: 23.5 µM (active)
Potency [6]: 8.33 µM (active)

Cc1nc(NC(=O)N2CCC[C@@H]2C(N)=O)sc1-c1ccnc(C(C)(C)C(F)(F)F)c1
Potency [4]: 14.8 µM (active)
Potency [5]: 6.62 µM (active)

O=c1c(O)c(-c2ccc(O)c(O)c2)oc2cc(O)ccc12
Potency [9]: 5.9 µM (active)
Potency [3]: 13.2 µM (active)
Potency [4]: 7.43 µM (active)
Potency [5]: 20.9 µM (active)
Potency [6]: 26.4 µM (active)

O=C(NCc1ccccc1)[C@H](Cc1ccccc1)NC(=O)[C@@H]1O[C@@H]1C(=O)NCCc1ccc(O)cc1
Potency [1]: 26.4 µM (active)
Potency [2]: inactive
Potency [3]: inactive
Potency [7]: 18.7 µM (active)
Potency [6]: inactive

COc1cc(C(C)C)c(Oc2cnc(NC(CO)CO)nc2N)cc1I
Potency [2]: inactive
Potency [3]: inactive
Potency [4]: inactive
Potency [6]: inactive

CCOc1cc2c(c(F)c1OCC)C(=N)N(CC(=O)c1cc(N3CCOCC3)c(OC)c(C(C)(C)C)c1)C2
Potency [8]: inactive
Potency [3]: 9.35 µM (active)
Potency [4]: 11.8 µM (active)
Potency [5]: 18.7 µM (active)
Potency [6]: 11.8 µM (active)

c1cncc(CN2CCC(n3ncc4c(N5CCOCC5)nc(-c5ccc6[nH]ccc6c5)nc43)CC2)c1
Potency [1]: inactive
Potency [3]: 5.26 µM (active)
Potency [4]: 5.9 µM (active)
Potency [5]: 5.9 µM (active)
Potency [6]: 13.2 µM (active)

CNC(=O)Nc1ccc(-c2nc(N3CC4CCC(C3)O4)c3cnn(C4CCC5(CC4)OCCO5)c3n2)cc1
Potency [8]: 0.0066 µM (active)
Potency [4]: 0.0418 µM (active)
Potency [5]: 0.0118 µM (active)

CN1CCc2c(c3ccccc3n2Cc2ccc(C(=O)NO)cc2)C1
Potency [8]: 20.9 µM (active)
Potency [3]: 23.5 µM (active)
Potency [4]: 4.69 µM (active)
Potency [5]: 18.7 µM (active)
Potency [6]: 16.6 µM (active)

NC1=N[C@H]2[C@H](CS[C@H]2CCCCC(=O)O)N1
Potency [2]: inactive
Potency [3]: inactive
Potency [4]: inactive
Potency [6]: inactive

Cc1ccccc1C(=O)Nc1ccc(C(=O)N2CCCC(O)c3cc(Cl)ccc32)c(C)c1 (stereo not given)
Potency [1]: inactive
Potency [3]: inactive
Potency [5]: 13.2 µM (active)
Potency [6]: inactive

C[C@@H](NCc1cc2ccccc2[nH]1)c1cccc2ccccc12
Potency [8]: inactive
Potency [3]: inactive
Potency [4]: 4.69 µM (active)
Potency [5]: inactive

Cc1cnc(Nc2ccc(CN3CCOCC3)cc2)nc1Nc1cccc(S(=O)(=O)NC(C)(C)C)c1
Potency [3]: 2.64 µM (active)
Potency [4]: 0.372 µM (active)
Potency [5]: 6.62 µM (active)
Potency [6]: 3.32 µM (active)

CC(Oc1ccc(O)cc1)(P(=O)(O)O)P(=O)(O)O
Potency [1]: inactive
Potency [2]: inactive
Potency [3]: inactive
Potency [7]: inactive
Potency [6]: inactive

C[C@@H](Cc1cc2c(c(C(N)=O)c1)N(CCCO)CC2)NCCOc1ccccc1OCC(F)(F)F
Potency [3]: inactive
Potency [7]: inactive
Potency [5]: inactive
Potency [6]: inactive

C[C@](Cc1c[nH]c2ccccc12)(NC(=O)OC1C2CC3CC(C2)CC1C3)C(=O)NC[C@H](NC(=O)CCC(=O)O)c1ccccc1 (stereo not given in full)
Potency [3]: inactive
Potency [7]: inactive
Potency [5]: inactive

N#CC(=C(N)Sc1ccc(N)cc1)c1ccccc1C(F)(F)F
Potency [2]: 0.418 µM (active)
Potency [3]: 5.9 µM (active)
Potency [4]: 8.33 µM (active)
Potency [6]: 3.32 µM (active)

CC(=O)O[C@]1(C(C)=O)CC[C@H]2[C@@H]3C=C(C)C4=CC(=O)CC[C@]4(C)[C@@H]3CC[C@@]21C
Potency [1]: 14.8 µM (active)
Potency [2]: inactive
Potency [7]: 10.5 µM (active)

Cc1cc(C(=O)NOCCO)c(Nc2ccc(I)cc2F)n(C)c1=O
Potency [1]: 0.0059 µM (active)
Potency [7]: inactive
Potency [5]: 4.69 µM (active)

COc1ccc(C[C@@H](C)[C@@H](C)Cc2ccc(OC)c(OC)c2)cc1OC
Potency [9]: 0.235 µM (active)
Potency [4]: 0.662 µM (active)
Potency [5]: 0.833 µM (active)
Potency [6]: 0.296 µM (active)

CC(C)(C)c1nc2c3cc[nH]c(=O)c3c3cc(F)ccc3c2[nH]1
Potency [1]: inactive
Potency [2]: 1.48 µM (active)
Potency [7]: inactive
Potency [4]: 0.418 µM (active)
Potency [5]: 0.662 µM (active)
Potency [6]: 1.18 µM (active)

O=C(O)[C@H](CC(=O)N1C[C@@H]2CCCC[C@H]2C1)Cc1ccccc1
Potency [1]: inactive
Potency [2]: inactive
Potency [3]: inactive
Potency [5]: inactive
Potency [6]: inactive

CS(=O)(=O)N1CCc2c(-c3cnc(N)nc3)nc(N3CCOCC3)nc21
Potency [9]: 0.0662 µM (active)
Potency [4]: 1.48 µM (active)
Potency [5]: 0.59 µM (active)

CC(=O)N[C@H]1[C@@H]([C@H](O)[C@H](O)CO)OC(C(=O)O)=C[C@@H]1N=C(N)N
Potency [1]: inactive
Potency [2]: inactive
Potency [3]: inactive
Potency [4]: inactive
Potency [6]: inactive

CC(C)n1cnc2c(NCCc3ccc(O)cc3)nc(-c3csc4ccccc34)nc21
Potency [9]: inactive
Potency [3]: 9.35 µM (active)
Potency [4]: 20.9 µM (active)
Potency [6]: 13.2 µM (active)

C[C@H]1O[C@H](O[C@H]2[C@H](O)[C@@H](O)[C@@H](O[C@H]3[C@H](O)[C@@H](O)C(O)O[C@H]3CO)O[C@H]2CO)[C@H](O)[C@@H](O)[C@H]1N[C@H]1C=C(CO)[C@@H](O)[C@H](O)[C@@H]1O (stereo not given in full)
Potency [9]: inactive
Potency [3]: inactive
Potency [4]: inactive
Potency [6]: inactive

O=C(NC1CC1)c1cccc(-c2ccc3c(NC(=O)C4CC4)n[nH]c3c2)c1
Potency [1]: inactive
Potency [3]: 11.8 µM (active)
Potency [4]: 5.26 µM (active)
Potency [6]: 6.62 µM (active)

CCc1c(O)cc(O)c(C(=O)c2ccc(OCCN3CCOCC3)c(OC)c2)c1CC(=O)N(CCOC)CCOC
Potency [9]: 0.935 µM (active)
Potency [8]: inactive
Potency [2]: 0.469 µM (active)
Potency [3]: 0.833 µM (active)
Potency [4]: 0.59 µM (active)
Potency [5]: 0.935 µM (active)
Potency [6]: 14.8 µM (active)

CC(C)(C)[C@H](NC(=O)c1ccc(N)c(Cl)c1)C(=O)N1CCC[C@@H]1C(=O)N[C@H](C#N)CC(=O)O
viability (% of DMSO) [1]: 126% [at 3.51 µM]
viability, percent of control [3]: 130% [at 3.51 µM]
viability [6]: 116% [at 3.51 µM]

CC(C)C[C@H](NC(=O)[C@@H](NC(=O)c1cccc(-c2ccccc2)n1)[C@@H](C)O)B(O)O
Potency [1]: 0.0148 µM (active)
Potency [2]: 0.0187 µM (active)
Potency [7]: 0.0105 µM (active)
Potency [4]: 0.001 µM (active)
Potency [5]: 0.0418 µM (active)
Potency [6]: 0.0332 µM (active)

Reference: PubChem BioAssay (NCATS)
